Compound activity deposited in PubChem by National Center for Advancing Translational Sciences (NCATS).
The full list was thinned out, with hits kept by preference.
Pf Dd2 inh = inhibitors of Plasmodium falciparum Dd2 growth | P. falciparum Dd2 growth, SYBR Green, 72 h | Potency, µM (titrated, usually from 28.9 µM), inactives show at the top dose activity, negative = inhibition, hits mostly inhibitors | hit rate 4.3% among 120,000 | AID 1347417; active = well fitted inhibition curve with a large enough effect;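 note: plate controls were DMSO vehicle for no effect and reference drug for full effect; nearly all actives have a fitted effect of over 65% in size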
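Infected erythrocytes (Dd2, 0.3% parasitemia, 2.5% hematocrit final) are added to compound in RPMI-1640/Albumax II medium, grown 72 h at 37C in low oxygen, then lysed with saponin/Triton-X containing SYBR Green and read by fluorescence.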
The depositor's hits bear a star; i = inactive; [ ] = another dose, or the depositor's remark. Potency is the fitted concentration of half-maximal effect.

SMILES	Pf Dd2 inh
Cc1cccc(C)c1OCC(=O)NCC1(N(C)C)CCCCC1	i
Cc1ccc(CCNC(=O)c2cc3sccc3n2Cc2ccc(C)cc2)cc1	i
CCOC(=O)C1CCCN(c2c(C(=O)c3ccc(C)cc3)cnc3ccc(OCC)cc23)C1 (stereo not given)	11.2µM*
CC1=C[C@@H](CNC(=O)CC(C)(C)CC(=O)O)[C@H](C(C)C)C[C@H]1Cc1nc2ccncc2[nH]1	2.0%
CCCCN1C[C@@H](CO)[C@H](c2nc(CCOC)no2)C1	-14.3%
CNC(=O)[C@@H](C1CC1)N1CCC[C@H]1C(=O)NC1CC1	28.2%[44.1 µM]
C[S+](=O)([O-])N1CC2(Cc3ccccc3N(C(=O)Cc3ccc(F)cc3)C2)C1	7.4%
CN(C)CCC(=O)N1Cc2ccccc2CC2(CCCN(CC3CCOCC3)C2)C1 (stereo not given)	-10.2%
CCCc1nc(C(=O)N[C@H]2COC[C@H]2Cc2cc(C)no2)cs1	-0.4%
CC(C)C[C@@H]1N[C@H](C(=O)N2CCOCC2)Cc2cn(Cc3ccncc3)c3cccc1c23	10µM*
c1ccc(-c2cnc(Nc3cncnc3)c3c2CCO3)cc1	-12.2%[44.1 µM]
CN(Cc1ccccc1)C(=O)C(=O)Nc1ccc2nc3n(c(=O)c2c1)CCCCC3	i
CS(=O)(=O)N1CCC(C2CCN(Cc3ccsc3)C2)CC1 (stereo not given)	i
COCC(=O)N[C@H]1CO[C@H]2[C@@H]1OC[C@@H]2Nc1nccc(-c2cccc(F)c2)n1	i
c1cc(-c2nc(CC3CCCNC3)no2)ccn1 (stereo not given)	43.5%
CNC(=O)C1CN(c2ccc(OC)cc2)C(=O)N1 (stereo not given)	-7.3%[44.1 µM]
O=C(NCc1ccc2c(c1)OCO2)c1nc(-c2ccc(Cl)cc2Cl)c2ccccn12	i
Cc1ccc(CN2C(=O)C3(c4ccccc42)N(c2ccc(C)c(Cl)c2)C(=O)CS3(=O)=O)cc1 (stereo not given)	-8.0%
O=C(C1CC1)N1CC(Oc2ccc(-c3noc(C4CCOCC4)n3)cc2)C1	i
CC1(C)[C@H](Cc2cc(CN3CCOCC3)on2)C[C@@H]1NS(=O)(=O)c1ccccc1	-28.7%[44.1 µM]
O=C(c1ccc(-c2ccc(O)cc2)cc1)N1CCOC2(CNCCOC2)C1 (stereo not given)	-16.8%
Cc1ccc(C(=O)N2CCC(N3C(=O)C(OCC4CC4)C34CCOCC4)CC2)cn1 (stereo not given)	7.2%
COc1ccc(CC(=O)Nc2ccc3nc(Nc4cccc(Cl)c4)cc(C)c3c2)cc1OC	i
CCN(Cc1noc(C)n1)C(=O)C1CCC(=O)N(Cc2cccc(F)c2)C1 (stereo not given)	-4.2%
CN1CCN(CCC(=O)Nc2ccc(Cl)cc2)CC1	i
SMILES	Pf Dd2 inh
O=C(COc1ccccc1)NC1CCCN(c2cc(-c3ccc(F)cc3)[nH]n2)C1 (stereo not given)	-32.6%
O=C(NCCc1ccccc1)c1noc(-c2ccc3c(c2)OCO3)n1	20.6%
COc1ccc(Br)cc1CNC(=O)c1ccc2c(c1)N(Cc1ccc(C)cc1)CCS2	-0.7%
CN(CCc1ccccc1)c1cnn(CCCn2cnnn2)c(=O)c1	1.9%
Cc1ccc(-n2nc(C(=O)NCCc3cccc(C)c3)c3c4ccccc4n(C)c3c2=O)cc1	i
Cc1ccc(NC(=O)c2c(C)oc3ncnc(N4CCCCC4)c23)cc1Cl	-5.8%
c1ccc(CN2CCC(Oc3cnc4c(ccn4-c4cncnc4)c3)CC2)cc1	-7.1%[44.1 µM]
CCCN(C(=O)c1cn(CC(C)C)c(=O)c2cc(OC)c(OC)cc12)c1cccc(C)c1	-16.8%
Cc1cnc(CNCC2(O)CNCCOC2)cn1 (stereo not given)	-13.0%
CCCCNC(=O)C1CCc2sc(C(=O)N3CCOCC3)cc2C1 (stereo not given)	-2.0%
CN1CCCN(S(=O)(=O)c2ccccc2F)c2ccccc21	-26.5%
CCc1noc(-c2cn(C3CCN(C(=O)c4ccc(C)cc4)CC3)nn2)n1	i
Cc1ccc2oc(C(=O)Nc3ccc(S(=O)(=O)N4CCCC(C)C4)cc3)cc(=O)c2c1 (stereo not given)	80.5%
CCC(=O)N1CCc2cc(Br)cc(S(=O)(=O)CCC(=O)NCCc3ccccc3Cl)c21	11.2µM*
CCC(=O)N1CCc2c(C(=O)NCCOC)cccc21	-9.9%
CCC(C)c1ccc(OCC(=O)Nc2cccc(-c3nc4ncccc4o3)c2)cc1 (stereo not given)	2.51µM*
CCc1ccc(Oc2c(C(F)(F)F)oc3c(CN4CCN(C)CC4)c(O)ccc3c2=O)cc1	0.282µM*
COc1ccccc1CNC(=O)c1ccc2c(c1)N(Cc1cccc(C)c1)C(=O)c1ccccc1S2(=O)=O	-9.2%
Cc1ccc(/C=C/c2nc3ccccc3[nH]2)cc1	10µM*
COc1ccc(C(=O)N2CCC(N3CC4CCCN4C3=O)CC2)cc1 (stereo not given)	16.4%
COc1ccc(CN2CCN(C3CCN(c4ccccc4)CC3)CC2CCO)cc1C (stereo not given)	11.2µM*
O=C(c1cscn1)N1CCC2(CC1)CN(c1ccncn1)CC2CO (stereo not given)	25.0%
COc1ccc(NC(=O)O[C@@H]2CC[C@]3(C)C(CC[C@@H](O)[C@H]3CC(=O)N3CCC[C@H]3CO)[C@]2(C)CO)cc1 (stereo not given in full)	-20.9%
CCOc1ccc(C(=O)NCCn2cccc2-c2nc(-c3ccccc3)no2)cc1OCC	10µM*
Cc1c(C(=O)N(Cc2cccc(Cl)c2)Cc2ccco2)oc2ccccc12	3.3%
SMILES	Pf Dd2 inh
O=C(NCc1cccn1Cc1ccccc1)Nc1cccc(C(F)(F)F)c1	8.91µM*
CCNC(=O)CCc1c(C)nn(-c2ccccc2)c1Oc1ccccc1	i
CC(C)NC(=O)c1ccc(Cn2c(SCc3ccc(F)cc3)nc3cccnc32)cc1	-7.2%
Cc1ccc(N2C(=O)CSC23C(=O)N(CC(=O)Nc2ccc(C(C)C)cc2)c2ccccc23)cc1C (stereo not given)	12.6µM*
C=CCOC(=O)C1=C(C)N=C2SC=C(CC(=O)NCc3ccco3)N2C1c1cccc(C)c1 (stereo not given)	-3.3%
O=C(Nc1cccc2ccccc12)O[C@@H]1CO[C@H]2[C@@H]1OC[C@@H]2n1nnnc1Sc1ccccc1	i
O=C(c1ccnnc1)N1CC(F)(F)C[C@H]1c1nc(C2CC2)no1	28.6%
COc1cc(F)ccc1-c1cc2c(ccn2C)c(C(=O)NCCc2cnc[nH]2)n1	-15.1%[44.1 µM]
COc1ccc(NC(=O)Cn2nnc3sc4c(c3c2=O)CCC(C)C4)c(OC)c1 (stereo not given)	19.1%
O[C@@H]1C[C@@H](c2nc(-c3ccncc3)no2)N(Cc2ccccc2)C1	-21.2%[44.1 µM]
Cc1ccccc1Cn1c(CN2CCC(C(=O)NCCN(C)C)CC2)cc2ccccc21	1µM*
CN(C)Cc1nnc(C2CC(NC(=O)CSCC3CC3)C2)n1C (stereo not given)	4.3%
Fc1ccc(CNC[C@H]2Cn3c(-c4ccc(F)cc4)cnc3CO2)cc1	-15.2%[44.1 µM]
CCc1cccc2c(C(CC(=O)NCc3ccco3)c3ccc(C)cc3)c[nH]c12 (stereo not given)	i
COc1ccc(/C=C/c2ccc3c(c2)C(=O)N2C[C@@H](NC(=O)CC(C)(C)CC(=O)O)C[C@H]2C(=O)N3)cc1	14.1µM*
Cc1ccc(C(C)(C)C)c(OCC(=O)NCCc2nc3ccccc3[nH]2)c1	4.3%
O=C(NC1CCCN(c2cc(-c3ccc(F)cc3)[nH]n2)C1)c1ccoc1 (stereo not given)	i
CC(C)(C)OC(=O)N1CC(c2ccccc2)C1	i
Cc1cccc(N2CCN(c3nc4ccccc4c4nc(-c5ccccc5)nn34)CC2)c1C	22.9%
Cc1nnc2n1CCC(NC(=O)c1ccc3c(c1)OCO3)CC2 (stereo not given)	30.9%
